Calls of active or inactive are those of the source. Unless noted, how the calls were made is not given here.
Assays:
[1] = test system: XIP peptide (Xip251-270) binding; assay: small-molecule binders of XIP peptide, primary screen, biochemical, small-molecule microarray, fluorescence 635/667 nm, 0.1 µg/mL protein (AID 1182); settings: fluorescent protein binding, 635 nm, higher = more signal, called active from +8 up or from −8 down
XIP peptide (Xip251-270) = assay: small-molecule binders of XIP peptide, primary screen, biochemical, small-molecule microarray, fluorescence 635/667 nm, 0.5 µg/mL protein (AID 1183); settings: small-molecule microarray binding, fluorescence 635 nm; higher = more signal
[2] = Plasmodium falciparum growth inhibition, primary screen, strain 3D7, DAPI fluorescence, 100 nL (AID 1184);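 further: parasites grown inside human red blood cells in medium with human serum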; settings: P. falciparum 3D7 growth, 3 d, higher = more signal
[3] = target: Homeobox protein Hox-A13 (Mus musculus) (UniProt Q62424); assay: inhibitors of HoxA13-DNA binding, primary screen, biochemical, fluorescence polarization, labeled oligonucleotide (AID 1185); settings: 15 min, higher = more signal, called active from +8 up or from −8 down
Homeobox protein Hox-A13 (Mus musculus), sequence (Q62424 whole entry, looked up): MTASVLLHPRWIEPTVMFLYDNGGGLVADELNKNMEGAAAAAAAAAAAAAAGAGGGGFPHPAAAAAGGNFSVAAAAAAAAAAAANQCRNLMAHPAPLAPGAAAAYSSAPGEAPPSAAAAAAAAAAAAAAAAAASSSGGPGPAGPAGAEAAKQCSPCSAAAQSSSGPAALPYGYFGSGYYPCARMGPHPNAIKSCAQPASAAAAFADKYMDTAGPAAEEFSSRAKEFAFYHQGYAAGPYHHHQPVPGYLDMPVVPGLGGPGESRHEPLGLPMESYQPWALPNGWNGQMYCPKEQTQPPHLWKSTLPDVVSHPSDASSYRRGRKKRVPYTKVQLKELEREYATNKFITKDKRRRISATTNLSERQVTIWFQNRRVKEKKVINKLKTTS

[4] = inhibitors of hydroxyurea-induced Chk1 phosphorylation, primary screen, imaging, HeLa, phospho-Chk1 antibody, percent positive cells (AID 1186); settings: hydroxyurea-induced phospho-Chk1 immunofluorescence imaging, higher = more signal
[5] = inhibitors of hydroxyurea-induced Chk1 phosphorylation, primary screen, imaging, HeLa, phospho-Chk1 nuclear intensity (AID 1187); settings: hydroxyurea-induced phospho-Chk1 immunofluorescence imaging, higher = more signal

SMILES	composite z-score [1]	composite z-score (XIP peptide (Xip251-270))	z-score [2]	z-score [3]	z-score [4]	z-score [5]
CC1CC/C=C\[C@H]2OC34C=CCN(C(C)(C)C)C(=O)[C@H]3N(C(C)CO)C(=O)[C@@H]4C2C(=O)O1 (stereo partly specified)	-0.323 (inactive)	-1.08	0.0549	-5.51 (inactive)	0.714 (inactive)	-0.0558 (inactive)
COc1cc(C(O)C2C=CC3C(=O)NC(=O)C3N2Nc2ccccn2)cc(OC)c1OC (stereo unspecified)	-0.0962 (inactive)	0.405	1.26	-2.19 (inactive)	0.209 (inactive)	0.228 (inactive)
CCOC(=O)C[C@H]1[C@H](OC(=O)c2ccc(C(=O)c3ccccc3)cc2)[C@@H](NC(=O)CC(C)C)c2cc(OCCCO)ccc2N1C(=O)c1ccc2ccccc2n1	1.24 (inactive)	0.642	-0.057	-2.72 (inactive)	-0.776 (inactive)	-0.687 (inactive)
C=CC[C@@]1(C(=O)NCCN2CCOCC2)N=C(c2ccc(OCCCO)cc2)O[C@@H]1c1ccccc1N=[N+]=[N-]	2.32 (inactive)	-0.0559	-2.21	-6.17 (inactive)	0.003 (inactive)	-0.0928 (inactive)
CN1C=C(C(=O)OCCS(C)(=O)=O)C(C(=O)OCCS(C)(=O)=O)=CC(c2ccc(CO)cc2)=CC1C1CC1 (stereo unspecified)	0.943 (inactive)	-0.452	-2.35	-5.4 (inactive)	-1.15 (inactive)	0.15 (inactive)
COCCOC(=O)N1C(=O)[C@@]2(c3cc(C#Cc4ccc(OC)cc4)ccc31)[C@H](c1ccccc1OCCO)N1[C@H](c3ccccc3)[C@H](c3ccccc3)OC(=O)[C@H]1[C@@H]2C(=O)NC[C@H](O)c1ccccc1	0.159 (inactive)	0.815	-1.8	-1.34 (inactive)	-0.203 (inactive)	-0.29 (inactive)
COC(=O)[C@@]1(Cc2ccc(OC)cc2)[C@H]2c3cc(C(=O)N(C)C)n(CCc4ccccn4)c3C[C@H]2CN1C(=O)c1ccccc1	-0.312 (inactive)	-0.7	-1.52	-2.39 (inactive)	0.808 (inactive)	0.0643 (inactive)
COCCOC(=O)N1C(=O)[C@@]2(c3cc(C#CC4(O)CCCCCC4)ccc31)[C@H](c1ccc(OCCO)cc1)N1[C@H](c3ccccc3)[C@H](c3ccccc3)OC(=O)[C@H]1[C@@H]2C(=O)N1CCN(c2ncccn2)CC1	0.647 (inactive)	0.61	-2.06	0.253 (inactive)	-0.0615 (inactive)	0.22 (inactive)
CN1C(=O)C2C=CC(C(O)c3ccccc3)N(N(c3ccccc3)c3ccccc3)C2C1=O (stereo unspecified)	-0.274 (inactive)	-0.0284	0.796	-1.72 (inactive)	0.812 (inactive)	0.606 (inactive)
CCCC#C[Si](O[C@H](CC)c1cn(Cc2cccc(Cl)c2)nn1)(C(C)C)C(C)C	-0.0517 (inactive)	0.298	-0.0039	-0.759 (inactive)	-0.501 (inactive)	-0.675 (inactive)
COc1cc(NN2C(C(O)c3ccco3)C=CC3C(=O)N(c4ccccc4)C(=O)C32)cc(OC)c1OC (stereo unspecified)	0.318 (inactive)	0.737	-0.372	-3.83 (inactive)	0.153 (inactive)	-0.416 (inactive)
C=CC[C@]1(C(=O)NCc2ccccc2)N=C(c2ccc(OCCCO)cc2)O[C@H]1c1ccccc1N=[N+]=[N-]	0.525 (inactive)	0.699	-2.18	-1.87 (inactive)	-0.22 (inactive)	0.148 (inactive)
C=CCNC(=O)[C@@H]1[C@H]2C(=O)O[C@H](c3ccccc3)[C@H](c3ccccc3)N2[C@H](c2ccc(O)cc2)[C@@]12C(=O)N(C(=O)OCCOC)c1ccc(C#CCNC(N)=O)cc12	0.963 (inactive)	0.787	0.251	-2.11 (inactive)	-0.26 (inactive)	-0.436 (inactive)
O=C1C2C=CC(C(O)CCc3ccccc3)N(Nc3ccccc3F)C2C(=O)N1c1ccccc1 (stereo unspecified)	0.605 (inactive)	0.524	-0.0934	-2.76 (inactive)	0.652 (inactive)	0.699 (inactive)
O=C1C2C=CC(C(O)c3cc(C(F)(F)F)cc(C(F)(F)F)c3)N(n3cnnc3)C2C(=O)N1Cc1ccccc1 (stereo unspecified)	-0.0242 (inactive)	0.662	-1.06	-2.95 (inactive)	0.506 (inactive)	0.135 (inactive)
[N-]=[N+]=Nc1ccccc1[C@H]1OC(c2ccc(OCCCO)cc2)=N[C@@]1(CCS(=O)(=O)c1ccccc1)C(=O)NCC(O)CO (stereo partly specified)	-0.193 (inactive)	0.557	-1.81	-4.65 (inactive)	-0.0536 (inactive)	-0.22 (inactive)

— PubChem BioAssay
